# Screening results: PubChem, National Center for Advancing Translational Sciences (NCATS)
# Shown is part of a subset that was picked to be rich in hits.
# Pf Dd2 inh = blocks in vitro growth of P. falciparum Dd2 | P. falciparum Dd2 growth, SYBR Green, 72 h | Potency, µM (titrated, usually from 28.9 µM), inactives show top-dose activity, negative = inhibition, usual class: inhibitors | 4.3% of 120,000 active; active means well fitted inhibition curve with a large enough effect;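 further: plate controls were DMSO vehicle for no effect and reference drug for full effect; nearly all actives have a fitted effect of over 65% in size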
#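 Infected erythrocytes (Dd2, 0.3% parasitemia, 2.5% hematocrit final) are added to compound in RPMI-1640/Albumax II medium, grown 72 h at 37C in low oxygen, then lysed with saponin/Triton-X containing SYBR Green and read by fluorescence.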
# * = called active by the depositor; i = inactive; [ ] = dose if it differs, or a comment. Potency means the concentration at half of the fitted maximal effect.
SMILES,Pf Dd2 inh
O=C(NCc1cccc(C(F)(F)F)c1)C1(CCO)CCN(c2ncccn2)C1 (stereo not drawn),-9%
Cc1ccc(S(=O)(=O)N2CCn3c(nn(CC4CC4)c3=O)C2)c(C)c1,-17%
COc1cc(OC)c(OC)cc1CN1CCc2nc(N3CCN(c4ncccn4)CC3)ncc2C1,7.9µM*
Cc1ccc(N2CCC(NC(=O)c3ccc(Br)cc3)C2=O)cc1 (stereo not drawn),22%
CCCOc1ccccc1C(C)Nc1nc(-c2cccnc2)nc2c1CNC2 (stereo not drawn),11µM*
Nc1ncccc1CN1CCN(C(=O)CO)CC(C(=O)O)C1 (stereo not drawn),-1%
COC(=O)C1=C(C)N=C2SC=C(CC(=O)NCC3CCCO3)N2C1c1ccccc1C (stereo not drawn),-16%
CCCN1CCN(CCCNC(=O)c2cc3c(=O)[nH]c4ccccc4c3s2)CC1,13µM*
COC(=O)c1ccc(Cn2c(SCc3ccccc3F)nc3ccncc32)cc1,-17%
COc1ccccc1-c1ccc(CN2CC3CCC(C2)N3c2ccc(C(F)(F)F)cc2)cc1,-24%
Cc1ccc(CNC(=O)CN2C(=O)NC3(CCCCC3)C2=O)cc1,-2%
O=C1CCN(Cc2ccncc2F)CCCC(c2nc(-c3cccnc3)no2)CCN1 (stereo not drawn),i
COc1ccc(CN2CCC3(CN[S+](=O)([O-])c4ccccc4N3)C2)cc1 (stereo not drawn),i
CC(=O)NCC(=O)N1Cc2ccccc2CC2(CCCN2C)C1 (stereo not drawn),22%
Cc1cc(C)n(CCC(=O)N2CCCC2c2nc(C3CCOCC3)no2)n1 (stereo not drawn),14%
O=C(CCc1c[nH]c2ccccc12)Nc1cccc(-c2nnc3n2CCCC3)c1,3.2µM*
O=C(C[C@@H]1O[C@H](CNS(=O)(=O)c2ccc(Cl)cc2)[C@@H](O)C1O)N1CCN(c2ccccc2)CC1 (stereo partly drawn),i
CCCOCc1cc(CN2CCN(c3ccccc3OC)CC2)c(O)c2ncccc12,2.8µM*
COc1ccc(-n2nc(C(=O)N3CCN(c4ccccc4OC)CC3)c3c4ccccc4n(C)c3c2=O)cc1,73%
COc1ccc(OC)c(C2CC(=O)c3c([nH]c(C(=O)OC4CCC(C)CC4)c3C)C2)c1 (stereo not drawn),10µM*
O=C1c2[nH]nc(-c3ccc(F)cc3)c2C(c2ccccc2F)N1c1ccccc1 (stereo not drawn),-28%
CCn1c(=O)c2c(cc(C)n2C)n(CC(=O)Nc2ccccc2F)c1=O,i
COc1ccc(NC(=O)COc2cccc(-c3nnc4n3CCCC4)c2)cc1OC,7.9µM*
O=C(Cn1nc2n(c1=O)CCCCC2)N1CCCc2ccccc21,-16%
Cc1noc(C)c1CC(=O)N1CCC(CC(=O)N(C)Cc2ccccc2)C1 (stereo not drawn),-28%
SMILES,Pf Dd2 inh
COc1ccccc1CNC(=O)c1ccc2c(c1)N(Cc1cc(C)ccc1C)C(=O)c1ccccc1S2,2.5µM*
O=C(c1cccc(OC(F)(F)F)c1)N1CCN(c2cc(-c3ccc(F)cc3)[nH]n2)CC1,i
O=C(c1nc(-c2ccc(Cl)nc2)c2cnccn12)N1CCCC1,9%
CCc1cc(N2CCOCC(O)(CN3CCCC3)C2)nc(N2CCCC2)n1 (stereo not drawn),5.6µM*
CC(C)Nc1ccc2nnc(-c3ccc(F)cn3)n2n1,-14%[44.1 µM]
Cc1cn2nc(C(=O)NC3CCc4ccccc43)cc2c(N2CCCC2)n1 (stereo not drawn),5.6µM*
COc1ccc(/C=C\c2onc(C)c2S(=O)(=O)N2CCC(C(=O)Nc3cccc(C)c3C)CC2)cc1,2.8µM*
CCCCNC(=O)N1CCC2(CC1)C(=O)N(CC(=O)NCC1CCCO1)CN2c1ccccc1 (stereo not drawn),i
COCC(=O)N1CCC2(CCN(Cc3cccc(C)n3)CC2)C(CO)C1 (stereo not drawn),12%
COc1ccc(-c2cc(C[C@H]3CNCC[C@H]3CC(=O)Nc3nccs3)no2)cc1,-7%[44.1 µM]
O=C(c1ccccc1F)N1CCC(CCOc2ccccc2)C1 (stereo not drawn),i
COc1ccc(-c2nc3n(n2)C(c2cccc(C)c2)C(C(N)=O)=C(C)N3)cc1OC (stereo not drawn),-10%
COc1ccc(N2CC3CCC(C2)N3[S+](C)(=O)[O-])cc1,14%
COCCNC(=O)c1ccc(OC2CCN(Cc3ccc(C)s3)CC2)c(Cl)c1,6.3µM*
O=C1N2CCCC2CN1C1CCN(Cc2ccc(C(F)(F)F)cc2)CC1 (stereo not drawn),-20%
O=C(c1cccnc1)N1CCC2(CC1)C(=O)NN=C2C1CC1,11%[44.1 µM]
Cn1ccnc1C(=O)N1CCCN(S(C)(=O)=O)C(c2ccccc2)CC(=O)NCC1 (stereo not drawn),i
COc1ccc(CC(=O)Nc2ccc3c(c2)CN(CCOc2ccccc2)C(=O)C(C)O3)cc1 (stereo not drawn),i
COCCC(=O)N1CCCCCCNC(=O)CC1c1ccccc1 (stereo not drawn),19%
COCc1cc(CC2(NCc3ccc(OC)cc3)COC2)no1,-12%[44.1 µM]
O=C(CCCc1ccccc1)NCc1nnc2c(-c3nc(C4CC4)no3)cccn12,-1%
COCC(=O)NC[C@H]1OC[C@@H](NCc2cccc(C#N)c2)[C@@H]1O,-3%[44.1 µM]
Cc1ccc(S(=O)(=O)c2nc(-c3ccccc3)oc2N2CCN(c3ccccc3)CC2)cc1,40%
Cc1cc(=O)cc(C(=O)N2CCC(O)(CN3CCOCC3)C(C)(C)C2)o1 (stereo not drawn),-18%
COCC(=O)NC[C@H]1O[C@@H](CC(=O)N2CCN(c3ccccc3OC)CC2)[C@H](O)[C@@H]1O,24%
SMILES,Pf Dd2 inh
COc1cc(OC)c(N(C)C(=O)CSc2c3c(nc4ccc(Cl)cc24)CCCC3)cc1Cl,11µM*
CCCCNC(=O)c1nnn2c1COC(c1ccc(C)cc1)C2 (stereo not drawn),i
CN(Cc1ccccc1C(F)(F)F)C(=O)C1CC1,7%[44.1 µM]
O=C(CC1N=C2c3ccccc3N=C(SCc3ccccc3F)N2C1=O)NCc1cccs1 (stereo not drawn),i
O=C(Nc1ccc(Cl)cc1Cl)c1cccn2nccc12,-3%[44.1 µM]
COc1cccc(-c2nc3cnccn3c2NCCC(=O)Nc2cccc(Cl)c2)c1,i
COc1ccc(C(=O)N2CC[C@H]3COC(=O)N3c3cc(C)ccc3C2)cc1,-3%[44.1 µM]
CCOc1ccc(NC(=O)Cn2cc(C(=O)c3ccc(CC)cc3)c(=O)c3cc(OC)c(OC)cc32)cc1,-7%
Cc1cn2nc(C(=O)NCCc3cccs3)cc2c(N2CCCC2)n1,7.1µM*
COc1ccccc1-c1nnc2n1C(C(=O)N1CCOCC1)CC2 (stereo not drawn),11%
O=C(c1cnc[nH]1)N1CC(F)(F)C[C@H]1c1nc(C2CC2)no1,3%
CCNC(=O)c1cccnc1OC1CCN(C(=O)c2cccc(C)c2)C1 (stereo not drawn),-4%
CC(=O)N1CCN(c2cc(-c3noc([C@@H]4CCCN4Cc4ccc(CO)o4)n3)ccn2)CC1,i
CC1=C[C@@H](CNC(=O)CCC(=O)O)[C@H](C(C)C)C[C@H]1CC(=O)N1CCN(C)CC1,1%[44.1 µM]
C[S+](=O)([O-])N1CC2(CCN(C(=O)CCC(=O)O)C2)Cc2ccccc21 (stereo not drawn),-6%
COc1cncc(NC(=O)C2=NO[C@@H]3CN(Cc4sccc4C)C[C@H]23)c1,19%[44.1 µM]
Cc1ccc(Oc2c(C(F)(F)F)oc3c(CN4CCCCC4C)c(O)ccc3c2=O)cc1 (stereo not drawn),-30%
